Measured values taken from PubChem BioAssay.
Records with an inconclusive call do not appear. Calls of active or inactive are those of the source. The limit is not given here; nearly all actives have IC50 up to about 30 µM.

Assay: growth inhibition of DIPG cells – cell-based, MIPE5.0 library, qHTS (AID 1347068);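 as to IC50: cells exposed to compound for 48 hours before viability readout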
Conditions: SU-DIPG-XXV viability

| Compound | IC50 | outcome |
| --- | --- | --- |
| CC(C)c1c2cc(-c3ccnc(NC4CCC(NC5CCOCC5)CC4)n3)ccc2nn1C (configuration not stated) | 0.525 µM (active) |  |
| CCN(C(=O)c1ccccc1OC)c1cc2c(cc1N1CCNC[C@H]1C)n(C)c(=O)n2C |  | inactive |
| CCn1c(=O)c(-c2ccc(-c3cncs3)cc2Cl)cc2cnc(Nc3ccc(N4CCN(C)CC4)cc3)nc21 | 10.5 µM (active) |  |
| CNC(=O)c1ccccc1Nc1nc(Nc2ccc3c(c2OC)CCC[C@@H](N2CCN(CCO)CC2)C3)ncc1Cl | 11.8 µM (active) |  |
| Fc1cccc(-n2cnc3c(NCc4nc5c(F)c(F)ccc5[nH]4)nc(N4CCOCC4)nc32)c1 | 0.525 µM (active) |  |
| CNC(=O)c1ccc(Nc2ncc(C(F)(F)F)c(NCc3nccnc3N(C)S(C)(=O)=O)n2)cc1 | 2.35 µM (active) |  |
| Nc1cc(C(F)(F)F)c(-c2nc(N3CCOCC3)nc(N3CCOCC3)n2)cn1 | 1.86 µM (active) |  |
| Cn1cc(-c2ccc(S(=O)(=O)n3ccc(/C=C/C(=O)Nc4ccccc4N)c3)cc2)cn1 | 5.9 µM (active) |  |
| C[C@@H]1COCCN1c1cc(=O)n2c(n1)N(Cc1cncc(Cl)c1)[C@H](C(F)(F)F)CC2 |  | inactive |
| CN1C(=O)[C@@H](NC(=O)c2cc(Cc3ccccc3)on2)COc2ccccc21 |  | inactive |
| COC(=O)N1CC2(CC2)C[C@H](C(=O)NO)[C@H]1C(=O)N1CCN(c2ccccc2)CC1 |  | inactive |
| CN(C)C/C=C/C(=O)Nc1cccc(C(=O)Nc2cccc(Nc3ncc(Cl)c(-c4c[nH]c5ccccc45)n3)c2)c1 | 0.417 µM (active) |  |
